In all, about 420,000 compounds went through this assay and about 64,000 (15%) were called active. Inconclusive results (about 27%) are left out. Only a sample is shown. Unmarked numbers belong to inactive results. The call rests on the fitted dose curve; in most records, active means well fitted inhibition curve with a large enough effect; inconclusive means small, poorly fitted or top-dose-only effect; inactive means flat fitted curve, though single readings scatter.
On the % scale 0 is the no-effect control and ±100 the full control effect; potency means the concentration at half of the fitted maximal effect.

This test in a line: qHTS for Inhibitors of human tyrosyl-DNA phosphodiesterase 1 (TDP1): qHTS in cells in absence of CPT. Further: nearly all actives have a fitted effect of over 55% in size. To be noted: DT40 Tdp1-/- hTDP1 cells, no CPT, ATP luminescence, 48 h; activity change, negative = growth inhibition: at 46.2 µM (top of the series). The procedure, abridged:
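Growth kinetics read by CellTiter-Glo luminescence after ≥48 hr at 37 °C. Cells: DT40 Tdp1-/- stably carrying human TDP1, 400 per well, compound exposure in the absence of CPT (DMSO vehicle).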
In the case of `O=S(=O)(c1ccccc1)N1CCc2ccccc21`, the “activity change, negative = growth inhibition” value is -7.81%.

Regarding `CS(=O)(=O)Nc1ccc(C2=NN(S(C)(=O)=O)C(c3cccs3)C2)cc1` (stereo not given), the “activity change, negative = growth inhibition” value was 6.29%.

In the case of `CS(=O)(=O)N(CC(=O)N1CCCCCC1)c1cccc(Cl)c1Cl`, the “activity change, negative = growth inhibition” value was -28.3%.

Regarding `CCOc1ccc(NC(=O)[C@H](C)NC(=O)C2CC(=O)N(c3ccc(OC)cc3)C2)cc1` (stereo not given in full), the “activity change, negative = growth inhibition” value was 33.1%.

As for `CCn1c(C)nc2cc(C(=O)NNS(=O)(=O)c3ccc(C)cc3C)ccc21`, the “activity change, negative = growth inhibition” value is -17.1%.

Regarding `CN(NC(=O)c1ccccc1)c1nc2ccccc2nc1C(F)(F)F`, the Potency is 7.31 µM (active).

Turning to `Nc1nnnn1/N=C/c1cccs1`, the “activity change, negative = growth inhibition” value is -11.8%.

For `O=C(NC1(C(F)(F)F)N=C2SCCN2C1=O)c1ccco1` (stereo not given), the “activity change, negative = growth inhibition” value was -16.8%.

Consider `CCOC(=O)c1nnn2c1nc(N1CCN(c3ccccc3)CC1)c1ccccc12`, for which the Potency was 14.6 µM (active).

As for `CC(C)(C)C(=O)OCc1nc(-c2ccc(O)c(O)c2)cs1`, the Potency is 20.6 µM (active).

In the case of `COc1cc2ccccc2cc1C(=O)Nc1cccc(-c2nc3ccccc3o2)c1`, the Potency is 20.6 µM (active).

Regarding `C=Cc1ccc(C(=O)N2CCCC(CCC(=O)N3CCN(c4ccccn4)CC3)C2)cc1` (stereo not given), the “activity change, negative = growth inhibition” value was -9.1%.

In the case of `COc1cc2nc(Cl)nc(NCCO)c2cc1OC`, the “activity change, negative = growth inhibition” value is -16.5%.

For `Cc1ccc(Cn2c(=O)n(Cc3nc(-c4ccccc4)no3)c(=O)c3cc4c(cc32)OCO4)cc1`, the “activity change, negative = growth inhibition” value is 10.7%.

Turning to `C#CCSc1nnc(-c2sc3ccccc3c2Cl)o1`, the “activity change, negative = growth inhibition” value is -9.11%.

For the compound `CC(C)n1c(O)c(N=Nc2ccccn2)c2ccccc21`, the “activity change, negative = growth inhibition” value was -8.18%.

With `CC(=O)O[C@H]1CC[C@@]2(C)C(=CC[C@@H]3[C@@H]2CC[C@]2(C)C(c4cccnc4)=CC[C@@H]32)C1`, the “activity change, negative = growth inhibition” value was -23.6%.

For the compound `Cc1ccc(-c2ccc(CN3C(C)C(=O)N(Cc4cn(CCC5OCCCO5)nn4)CCS3(=O)=O)cc2)cc1` (stereo not given), the Potency is 23.1 µM (active).

As for `COc1ccc(C/C(C)=N/NC(=O)c2ccncc2)cc1`, the “activity change, negative = growth inhibition” value was 10.6%.

Take `COC(=O)Cc1csc(/N=C/c2c(O)n(-c3cccc(C(F)(F)F)c3)c(=O)c3ccccc23)n1`: the Potency is 16.4 µM (active).

In the case of `COCCNC(=S)N(CCc1c(C)[nH]c2ccc(C)cc12)Cc1cccnc1`, the “activity change, negative = growth inhibition” value is -10.3%.

For `Nc1nc(SCc2ccc([N+](=O)[O-])cc2)c2ncn(C3OC(CO)C(O)C3O)c2n1` (stereo not given), the “activity change, negative = growth inhibition” value was -26.2%.

Consider `CCCCn1c(N)c(N(CC(C)C)C(=O)c2cccc(S(=O)(=O)N3CC(C)OC(C)C3)c2)c(=O)[nH]c1=O` (stereo not given), for which the “activity change, negative = growth inhibition” value is -3.62%.

`Oc1ccc(/C=N/Nc2nc(-c3ccccc3F)nc3ccccc23)c(O)c1`: the Potency is 7.31 µM (active).

Turning to `O=S(O)CNc1ccc(S(=O)(=O)c2ccc(NCS(=O)O)cc2)cc1`, the “activity change, negative = growth inhibition” value is -10.2%.

Regarding `O=C(COc1ccccc1F)Nc1nc(-c2ccccn2)cs1`, the Potency is 4.61 µM (active).

Regarding `COc1ccc(C2=NN(C(C)=O)C(c3ccccc3)C2)cc1` (stereo not given), the “activity change, negative = growth inhibition” value is -9.61%.

Take `O=C(N1CCOCC1)N(Cc1ccccc1)c1ccccn1`: the “activity change, negative = growth inhibition” value is -18.7%.

As for `CC(Oc1cccc(Cl)c1)C(=O)NC1CC(C)(C)NC(C)(C)C1` (stereo not given), the “activity change, negative = growth inhibition” value was -0.549%.

In the case of `CN(C)c1nc(N)nc(Cn2nnc(-c3ccc(C(F)(F)F)cc3)n2)n1`, the “activity change, negative = growth inhibition” value was -22.4%.
